Whole data set: some 33,000 sequences, median “E-score (-0.5 to 0.5)” near -0.016, cut for the highest 2% near 0.3. The entries come from a sample that favours the highest values as a whole.
Molecular target: T1, Yer184c (UniProt P39961)
T1 sequence: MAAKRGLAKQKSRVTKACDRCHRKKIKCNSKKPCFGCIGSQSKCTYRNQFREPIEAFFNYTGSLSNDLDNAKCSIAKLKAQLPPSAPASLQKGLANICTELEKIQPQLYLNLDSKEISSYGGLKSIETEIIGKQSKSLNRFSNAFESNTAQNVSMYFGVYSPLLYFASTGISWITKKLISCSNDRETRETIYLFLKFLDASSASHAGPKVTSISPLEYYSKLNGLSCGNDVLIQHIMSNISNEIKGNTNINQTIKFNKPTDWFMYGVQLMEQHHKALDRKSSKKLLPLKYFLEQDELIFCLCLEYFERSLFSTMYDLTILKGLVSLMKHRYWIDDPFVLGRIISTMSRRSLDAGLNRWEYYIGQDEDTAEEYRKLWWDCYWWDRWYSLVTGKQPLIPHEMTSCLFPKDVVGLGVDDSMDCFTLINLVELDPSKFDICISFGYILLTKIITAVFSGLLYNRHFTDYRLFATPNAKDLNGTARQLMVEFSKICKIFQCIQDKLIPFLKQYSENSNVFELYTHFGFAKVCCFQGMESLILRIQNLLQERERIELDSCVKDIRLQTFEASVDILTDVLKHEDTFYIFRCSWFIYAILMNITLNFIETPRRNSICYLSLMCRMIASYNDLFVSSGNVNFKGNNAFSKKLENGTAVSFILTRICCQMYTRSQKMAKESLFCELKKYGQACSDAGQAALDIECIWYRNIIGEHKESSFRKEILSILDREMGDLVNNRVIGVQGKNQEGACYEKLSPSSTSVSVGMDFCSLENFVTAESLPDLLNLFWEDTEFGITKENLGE
Assay: PBM E-score (8-mer binding enrichment) (E-score (-0.5 to 0.5)); higher = stronger / more preferred TF binding
Settings: protein concentration: 100 nM; construct: GST-full length
Method in brief: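 Each ungapped eight-base word and its reverse complement, pooled, received an E-score from the Universal PBM Analysis Suite. Underlying scans, normalised with masliner, recorded fluorescent anti-GST bound to GST-tagged yeast transcription factors. These were applied at about 100-200 nM to universal all-10-mer Agilent arrays double-stranded by primer extension.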

| Sequence | PBM E-score |
| --- | --- |
| GTCGCGAA | 0.00034 |
| CATCCGCC | 0.0602 |
| CCCCATCG | -0.0742 |
| AGACCCCG | 0.08 |
| TACGTCTA | -0.127 |
| CCGGCGCC | 0.354 |
| CATCCGAC | 0.247 |
| CCCGCGGC | 0.35 |
| CGGGACCA | -0.098 |
| GTCGCGAC | 0.315 |
| GCCGAATA | 0.361 |
| CCAATTGG | 0.041 |
| ATGTTCCG | 0.347 |
| ACAGCCGC | -0.0252 |
| CTTAGCAA | 0.0294 |
| AAACGGAC | -0.00077 |
| AATAATTA | 0.299 |
| CGGCTCAA | 0.314 |
| ATTAGCGC | 0.056 |
| ATCTTCAA | 0.187 |
| TATTCCCA | 0.0619 |
| ATCCGAAC | 0.261 |
| TAGCCGCA | -0.0301 |
| ATTCTTCC | 0.083 |
| ACCAATCA | 0.0919 |

| Sequence | PBM E-score |
| --- | --- |
| TATGTACA | -0.0329 |
| ACGGCTTA | 0.193 |
| AACTGCAA | 0.0848 |
| ATATCCGG | 0.374 |
| AATTCCCA | -0.123 |
| GCCGAAAC | 0.34 |
| ATACGCGG | -0.0243 |
| GCGGCGAA | 0.27 |
| CCGCCGGC | 0.442 |
| GCCGTTAC | 0.119 |
| AGGACCTG | -0.174 |
| TGGCTTAA | 0.175 |
| ACAGCCGA | 0.0776 |
| ACCCGGAG | 0.348 |
| CGGAACCC | 0.279 |
| CACCAAAG | 0.0906 |
| CCTTCTTC | -0.19 |
| GACGAAGA | 0.0167 |
| AAATCCGC | -0.00733 |
| CTCGGCGC | 0.357 |
| ACACTGCT | -0.244 |
| GAAGCAAA | -0.0663 |
| CTCTAACA | 0.0218 |
| CTCGGAAA | 0.289 |
| ACGCCGTG | 0.0103 |

| Sequence | PBM E-score |
| --- | --- |
| GTCCCCGA | -0.142 |
| CCGGGTAA | 0.348 |
| CGGCGATA | 0.36 |
| CGGCGACC | 0.237 |
| AATAGTGT | 0.267 |
| CTAGCAGC | -0.0845 |
| ATTCTGCA | 0.124 |
| GTCGGATA | 0.122 |
| GTTCCAAA | 0.158 |
| CTGTGTTC | 0.093 |
| ATAGAAAG | -0.0692 |
| ACGGCCGA | 0.355 |
| CAATCCGC | 0.095 |
| CGTATAAA | 0.311 |
| AACGAACT | 0.0561 |
| CCGGCACC | 0.352 |
| GAGTTAGC | -0.0328 |
| GAGCCGGA | 0.328 |
| ATAATATA | 0.323 |
| AAATGATA | 0.162 |
| AAACGCCG | 0.334 |
| GTCCGGGA | 0.342 |
| GCTGCACA | -0.159 |
| ACCCCACA | -0.308 |
| AAAAATGT | 0.0248 |

| Sequence | PBM E-score |
| --- | --- |
| CTACCGAA | 0.105 |
| CATAGCAG | -0.293 |
| AAGGTCGG | -0.018 |
| GGTGCCGA | 0.266 |
| CCGGATAC | 0.257 |
| GCTCGGTA | 0.129 |
| ACCAAAGC | 0.0124 |
| AGGTCGAA | -0.0466 |
| CCGCCTCA | -0.051 |
| CCGGTCTC | 0.0994 |
| CTCCGAGC | 0.271 |
| AATCCTCA | -0.0565 |
| TAAGGTGA | -0.0772 |
| CAACAGCG | -0.182 |
| CGTCCCGA | 0.0521 |
| CGGACAAG | 0.234 |
| ATTCTGCC | 0.201 |
| CAGCGTAC | -0.147 |
| AAAGAGCG | 0.00323 |
| ACCATCAG | -0.101 |
| AGCGCCCG | 0.113 |
| CTTCCGTA | 0.322 |
| ACGCGCAA | 0.156 |
| GGATATTA | 0.132 |
| AGAGATAC | -0.0106 |

| Sequence | PBM E-score |
| --- | --- |
| GAATCTGC | 0.12 |
| ATATGGTG | -0.0255 |
| TAAAGCGA | 0.0559 |
| GAGCCCGA | 0.0143 |
| AGATTCCG | 0.338 |
| GGGATATA | 0.0967 |
| GGCGGCAC | 0.0696 |
| GCTCAAGC | -0.0698 |
| AGCCGCGC | 0.103 |
| ACTAAGAT | 0.154 |
| ATCCACTG | -0.143 |
| ATGGAGAG | -0.0917 |
| GTTTGCTA | 0.0684 |
| GGGGTACA | -0.111 |
| CCGGAAGG | 0.28 |
| AATGCCTA | -0.0279 |
| TTTATAAA | 0.348 |
| CGGGAATA | 0.3 |
| AGAGCCAT | -0.101 |
| ATATAAAT | 0.305 |
| CAAAAGGG | -0.101 |
| AGTTTTAA | 0.159 |
| ATTTCGTC | -0.0283 |
| AGATGGGA | -0.194 |
| CGGCTTAA | 0.393 |

| Sequence | PBM E-score |
| --- | --- |
| CCATAGAG | -0.11 |
| AACGCCGA | 0.415 |
| GCGAGCGC | 0.0998 |
| AGTCCCAT | -0.173 |
| CCACGGAA | 0.338 |
| AGCTGCCC | 0.034 |
| ATGATCAC | -0.0394 |
| ATTGCCCA | -0.102 |
| CCCGGATC | 0.318 |
| CGCCGGCA | 0.345 |
| ACGGATAG | 0.139 |
| CCACCGGG | -0.00255 |
| CACTCCGG | 0.306 |
| AGGCTCAC | -0.273 |
| ACCCTCCC | 0.0834 |
| CGATCACG | 0.165 |
| TCGGGTAA | 0.0925 |
| AAATGCTC | -0.0216 |
| CAGCCGGC | 0.391 |
| ATTTCTTG | 0.216 |
| GCAGGGCA | -0.0295 |
| CAGCCGAA | 0.229 |
| CCGCCGAA | 0.313 |
| AGCGGAAT | 0.0752 |
| CGGTTGAC | 0.113 |

| Sequence | PBM E-score |
| --- | --- |
| TACCGGGA | 0.207 |
| GGACCGAA | 0.353 |
| AGGCTCAG | -0.163 |
| ATGCCGGG | 0.244 |
| GGACCCAC | -0.182 |
| AAGGAAAC | 0.0646 |
| ATTCGGCA | 0.318 |
| GTATCGGA | 0.208 |
| GGGAACCA | -0.222 |
| GCATTGCC | -0.0318 |
| CGCCATTC | 0.0678 |
| GCCCGGAA | 0.359 |
| CTGCCTCC | -0.339 |
| GCAATAGA | -0.0314 |
| AAGCGTGT | -0.217 |
| ATTTCCGG | 0.445 |
| GATCGCAC | -0.0597 |
| GAAGTACA | 0.0369 |
| ATATTCCG | 0.38 |
| CGTTGTTC | -0.00041 |
| ACATCGGA | 0.223 |
| CACGGCAA | 0.199 |
| CAGTTGAC | -0.0401 |
